Laboratory results from PubChem BioAssay.
Activity calls are given as the source filed them.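 The calls were made as follows, unless noted: active = GFP response above 150% of the DMSO level; inconclusive = fewer than 70 events counted for a yeast strain; inactive = the rest.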

Columns and labels:
[1] = hit retest on RPL19A-GFP reporter strain – cell-based, S. cerevisiae, flow cytometry, cherry picks, mother/daughter gates, confirmation (AID 2270;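 active = GFP response below 50% of the DMSO control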); settings: 3 h, at 10 µM, stronger effect = lower value, 100 = same GFP as DMSO wells
[2] = yeast TOR pathway reporter LAP4-GFP change – cell-based, cherry picks, flow cytometry, mother/daughter gates, confirmation (AID 2271;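 active = GFP response above 150% of the DMSO control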;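 also: ratio of sample to DMSO plate mean so 100% equals DMSO level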); settings: S. cerevisiae LAP4-GFP strain, 3 h, at 10 µM, stronger effect = higher value, 100 means same as DMSO control
[3] = TOR pathway reporter MEP2-GFP, retest of hits – S. cerevisiae, flow cytometry GFP, cherry picks, confirmation (AID 2272;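 active = GFP response above 150% of the DMSO control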;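 also: ratio of well signal to plate DMSO mean so 100% equals DMSO level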); settings: S. cerevisiae MEP2-GFP strain, 3 h, at 10 µM, stronger effect = higher value
[4] = yeast AGP1-GFP fluorescence change, single-dose – cell-based, flow cytometry, S. cerevisiae, cherry picks, confirmation (AID 2273);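 also: median GFP channel fluorescence over the whole cell population gate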; settings: S. cerevisiae AGP1-GFP strain, 3 h, at 10 µM
[5] = TOR pathway CIT2 reporter hit retest – S. cerevisiae, GFP fusion, cherry picks, mother/daughter gates, confirmation (AID 2274); settings: S. cerevisiae CIT2-GFP strain, flow cytometry, 3 h, at 10 µM, stronger effect = higher value
[6] = reduced mouse 2C T cell binding to pMHC/ICAM-1 vesicles – MLPCN validation set, flow cytometry, LFA-1/ICAM-1 modulator project, pilot screen (AID 2523;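 active = response below a set limit, under 55% cells CD8-positive and vesicle-bound, and CD8 cells' 90th-percentile brightness under 279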;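 as to vesicle binding response: mean PE anti-B7-1 fluorescence of CD8+ cells relative to row control; 100% = QL9-loaded vesicles with DMSO vehicle in the same plate row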); settings: 2C mouse CD8+ T cells, at 7 µM, stronger effect = lower value; double positive events: measured here: CD8+/vesicle+ event percentage
[7] = target: Integrin beta-1 (Homo sapiens) + Integrin alpha-4 (Homo sapiens) (UniProt P13612+P05556); assay: alpha4beta1 integrin LIBS antibody binding reduction – U937 cells, HUTS-21 mAb, flow cytometry, validation set, VLA-4 allosteric modulator project, pilot screen (AID 2674;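 active = inhibition above 50%, about 3 SD of the validation set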;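 also: antibody binding induced by the VLA-4 ligand LDV present at three times its Kd; 0% = LDV ligand with antibody and no compound and 100% = antibody without LDV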); settings: HUTS-21 LIBS mAb binding, at 6.7 µM, stronger effect = higher value, binding induced by LDV ligand
[8] = calorie-restriction mimetic ROS inhibitors, yeast – validation compound set, pilot screen (AID 2706;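 active = superoxide response below 65% of plate, a cut near 3 SD across the whole screen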;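 also: yeast exposed to compound for one week at 30 degrees C before staining; 100% = mean of all compound wells on the same plate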); settings: S. cerevisiae aging, superoxide DHE fluorescence; at 10 µM, stronger effect = lower value
[9] = target: Beta-adrenergic receptor kinase 1 (Homo sapiens) (UniProt P25098); assay: GRK2 binders displacing RNA aptamer, biochemical, validation, human GRK2, bead flow cytometry (AID 488806;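 active = aptamer binding inhibition above 30%, about 3 SD of noise from non-fluorescent compounds; inactive = inhibition at or below 30%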); settings: bead-bound GRK2, FAM-aptamer displacement, at 10 µM, stronger effect = higher value
[10] = target: Beta-2 adrenergic receptor (Homo sapiens) (UniProt P07550); assay: agonist-induced loss of surface beta2AR – cell-based, FAP fluorogen, flow cytometry, validation set, pilot screen (AID 504459;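 active = percent response above 42, roughly 3 SD of non-fluorescent test compounds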;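 also: agonist-driven loss of surface beta2AR via internalization measured by FAP dye flow cytometry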); settings: Am2.2-beta2AR cells, at 10 µM, stronger effect = higher value
[11] = target: AP-2 complex subunit beta (Homo sapiens) (UniProt P63010); assay: beta-arrestin/AP2 interaction blockers – biochemical, validation set, GST-AP2 beads, flow cytometry, pilot screen (AID 504541;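 active = inhibition above 54%, about 3 SD of non-fluorescent compounds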;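 also: AP2 carries R879A mutation and is captured from E. coli lysate; bead-bound FITC arrestin peptide fluorescence measuring arrestin peptide binding to AP2; 0% = DMSO wells and 100% = excess unlabeled arrestin peptide control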); settings: FITC arrestin peptide, at 10 µM, stronger effect = higher value, AP2 beta2 appendage fragment, R879A mutant
[12] = cytosolic pH regulators acting via V-ATPase – S. cerevisiae, pHLuorin, HTS validation (AID 504600; in the data active = response above about 15%;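 also: plate controls were DMSO for no effect and reference compound for full effect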); settings: V-ATPase proton transport, at 10 µM, stronger effect = higher value
[13] = test system: anti-desmoglein-3 scFv antibody binding to human DSG3; assay: blockers of pathogenic pemphigus antibody–desmoglein-3 binding – biochemical, validation compound set, bead-based, flow cytometry, pilot screen (AID 588368;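 active = binding below the plate cutoff, the plate median minus 3 SD, with a reading above zero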;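 also: signal is the median channel fluorescence of bead-bound GFP antibody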); settings: Protein G beads, DSG3-Fc, scFv-GFP binding, at 10 µM, stronger effect = lower value
[14] = Nile Red efflux blockade in pump-expressing yeast – validation compound set, multiplex, phenotypic, pilot screen (AID 588506;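 active = efflux inhibition above 0.42, the validation set average plus 4 SD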;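 also: Nile Red retained in cells so higher fluorescence means more efflux inhibition; 0 = negative control wells and 1 = enniatin B 25 µM full block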); settings: S. cerevisiae pump-expressing triplex, Nile Red efflux flow cytometry; at 10 µM; stronger effect = higher value; the pumps come from Candida albicans
[15] = target: ATP-binding cassette sub-family B member 6 (Homo sapiens) (UniProt Q9NP58); assay: blockers of ABCB6-driven porphyrin uptake – K562-ABCB6 cells, flow cytometry, validation set, pilot screen (AID 588550;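 active = inhibition above the screen-wide mean plus 3 SD, about 51%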;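 also: 0% = DMSO wells and 100% = benzethonium chloride 70 µM positive control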); settings: K562-ABCB6 porphyrin accumulation, 1 h, at 10 µM, stronger effect = higher value
[16] = AML differentiation inducers, ER-HoxA9 marrow cells – cell-based, GFP/MAC1 double positive, flow cytometry, validation set, primary screen (AID 588685;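 active = differentiation response of at least 50%, scaled between solvent and reference control, from cells with both markers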;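 also: compound exposure lasts four days before antibody staining and flow analysis; 0% = DMSO wells and 100% = 5 µM fulvestrant positive control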); settings: stronger effect = higher value, normalized: vehicle 0, fulvestrant 100
[17] = measured here: daughter cell gate
[18] = measured here: mother cell gate
[19] = measured here: daughter cell gate response
[20] = measured here: mother cell gate response

Chain of Beta-2 adrenergic receptor (Homo sapiens) (P07550 whole entry, looked up): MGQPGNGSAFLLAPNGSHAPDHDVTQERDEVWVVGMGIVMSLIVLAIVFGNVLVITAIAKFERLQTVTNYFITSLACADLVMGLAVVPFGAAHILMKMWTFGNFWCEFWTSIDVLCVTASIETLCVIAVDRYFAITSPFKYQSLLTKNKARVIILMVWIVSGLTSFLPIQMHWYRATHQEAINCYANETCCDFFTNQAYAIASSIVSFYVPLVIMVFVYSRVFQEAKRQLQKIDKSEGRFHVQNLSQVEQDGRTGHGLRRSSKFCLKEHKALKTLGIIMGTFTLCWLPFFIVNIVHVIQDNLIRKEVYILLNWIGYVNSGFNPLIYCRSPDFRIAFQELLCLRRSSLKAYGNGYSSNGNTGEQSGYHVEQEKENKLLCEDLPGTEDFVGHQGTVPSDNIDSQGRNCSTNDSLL
Chain of AP-2 complex subunit beta (Homo sapiens) (P63010 whole entry, looked up, the tested form may be a part, one chain of several): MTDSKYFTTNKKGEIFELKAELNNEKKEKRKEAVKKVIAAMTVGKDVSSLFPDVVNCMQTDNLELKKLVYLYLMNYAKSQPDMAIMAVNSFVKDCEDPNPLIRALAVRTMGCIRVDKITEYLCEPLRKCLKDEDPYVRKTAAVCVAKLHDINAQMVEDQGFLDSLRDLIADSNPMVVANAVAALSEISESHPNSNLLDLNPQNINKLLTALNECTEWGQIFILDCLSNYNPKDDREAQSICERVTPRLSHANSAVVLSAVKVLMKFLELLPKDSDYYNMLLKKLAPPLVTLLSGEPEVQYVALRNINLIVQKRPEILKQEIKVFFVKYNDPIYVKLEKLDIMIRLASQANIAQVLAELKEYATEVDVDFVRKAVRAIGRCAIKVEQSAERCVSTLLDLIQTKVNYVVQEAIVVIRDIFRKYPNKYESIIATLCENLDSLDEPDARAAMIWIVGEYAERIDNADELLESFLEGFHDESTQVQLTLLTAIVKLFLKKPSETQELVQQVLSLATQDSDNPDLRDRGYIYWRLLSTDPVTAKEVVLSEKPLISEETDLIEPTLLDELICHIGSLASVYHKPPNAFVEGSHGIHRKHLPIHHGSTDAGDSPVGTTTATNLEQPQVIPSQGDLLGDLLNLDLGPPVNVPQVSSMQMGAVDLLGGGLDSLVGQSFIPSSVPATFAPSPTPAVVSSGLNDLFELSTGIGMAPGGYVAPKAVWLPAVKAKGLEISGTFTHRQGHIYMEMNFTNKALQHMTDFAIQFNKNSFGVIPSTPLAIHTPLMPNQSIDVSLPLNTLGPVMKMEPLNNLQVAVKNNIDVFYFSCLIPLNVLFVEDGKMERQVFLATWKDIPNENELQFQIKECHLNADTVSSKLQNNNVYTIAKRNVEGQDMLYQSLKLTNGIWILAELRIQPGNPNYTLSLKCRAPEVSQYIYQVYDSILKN
Chain of ATP-binding cassette sub-family B member 6 (Homo sapiens) (Q9NP58 whole entry, looked up): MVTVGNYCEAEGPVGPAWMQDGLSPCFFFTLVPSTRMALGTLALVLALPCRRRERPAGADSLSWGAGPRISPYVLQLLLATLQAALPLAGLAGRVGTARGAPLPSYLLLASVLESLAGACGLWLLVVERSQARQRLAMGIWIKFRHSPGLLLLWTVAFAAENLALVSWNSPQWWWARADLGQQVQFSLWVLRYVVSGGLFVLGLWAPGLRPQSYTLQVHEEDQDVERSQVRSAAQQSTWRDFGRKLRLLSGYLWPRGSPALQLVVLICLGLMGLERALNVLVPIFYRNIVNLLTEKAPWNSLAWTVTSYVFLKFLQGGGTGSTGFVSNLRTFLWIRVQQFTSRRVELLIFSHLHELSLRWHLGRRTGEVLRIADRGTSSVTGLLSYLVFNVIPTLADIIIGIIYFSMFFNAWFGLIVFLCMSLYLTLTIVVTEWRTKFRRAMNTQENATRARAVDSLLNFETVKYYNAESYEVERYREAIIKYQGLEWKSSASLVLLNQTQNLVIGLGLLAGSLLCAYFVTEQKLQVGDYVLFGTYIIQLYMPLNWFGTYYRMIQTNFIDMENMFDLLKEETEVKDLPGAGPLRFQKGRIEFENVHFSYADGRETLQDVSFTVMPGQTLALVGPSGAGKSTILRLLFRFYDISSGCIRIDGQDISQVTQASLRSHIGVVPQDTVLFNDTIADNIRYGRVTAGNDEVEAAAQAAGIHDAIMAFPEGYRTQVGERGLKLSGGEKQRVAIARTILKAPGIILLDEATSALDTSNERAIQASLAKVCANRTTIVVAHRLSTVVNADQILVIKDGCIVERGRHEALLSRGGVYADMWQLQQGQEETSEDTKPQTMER
Chain of Integrin beta-1 (Homo sapiens) + Integrin alpha-4 (Homo sapiens) (P05556 whole entry, looked up): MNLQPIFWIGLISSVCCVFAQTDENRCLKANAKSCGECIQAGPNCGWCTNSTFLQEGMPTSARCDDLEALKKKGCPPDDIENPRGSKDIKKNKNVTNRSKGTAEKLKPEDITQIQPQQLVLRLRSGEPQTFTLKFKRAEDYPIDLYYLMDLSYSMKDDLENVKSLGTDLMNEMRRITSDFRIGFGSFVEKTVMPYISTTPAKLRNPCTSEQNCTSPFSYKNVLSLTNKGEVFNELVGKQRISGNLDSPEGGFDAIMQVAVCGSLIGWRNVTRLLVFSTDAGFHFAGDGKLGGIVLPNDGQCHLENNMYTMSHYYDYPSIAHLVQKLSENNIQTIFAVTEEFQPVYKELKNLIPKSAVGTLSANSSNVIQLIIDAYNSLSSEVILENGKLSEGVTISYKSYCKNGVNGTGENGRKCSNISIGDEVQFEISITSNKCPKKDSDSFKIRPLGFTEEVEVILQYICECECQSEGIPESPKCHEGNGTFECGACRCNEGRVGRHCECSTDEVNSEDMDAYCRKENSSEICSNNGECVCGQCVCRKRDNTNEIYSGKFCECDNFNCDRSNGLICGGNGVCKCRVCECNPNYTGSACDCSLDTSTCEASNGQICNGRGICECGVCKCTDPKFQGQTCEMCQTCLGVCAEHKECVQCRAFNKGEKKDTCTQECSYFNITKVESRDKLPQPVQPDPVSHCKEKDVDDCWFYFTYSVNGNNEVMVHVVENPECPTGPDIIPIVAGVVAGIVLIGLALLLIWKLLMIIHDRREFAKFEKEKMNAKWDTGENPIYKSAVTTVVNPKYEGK
Chain of Integrin beta-1 (Homo sapiens) + Integrin alpha-4 (Homo sapiens) (P13612 whole entry, looked up): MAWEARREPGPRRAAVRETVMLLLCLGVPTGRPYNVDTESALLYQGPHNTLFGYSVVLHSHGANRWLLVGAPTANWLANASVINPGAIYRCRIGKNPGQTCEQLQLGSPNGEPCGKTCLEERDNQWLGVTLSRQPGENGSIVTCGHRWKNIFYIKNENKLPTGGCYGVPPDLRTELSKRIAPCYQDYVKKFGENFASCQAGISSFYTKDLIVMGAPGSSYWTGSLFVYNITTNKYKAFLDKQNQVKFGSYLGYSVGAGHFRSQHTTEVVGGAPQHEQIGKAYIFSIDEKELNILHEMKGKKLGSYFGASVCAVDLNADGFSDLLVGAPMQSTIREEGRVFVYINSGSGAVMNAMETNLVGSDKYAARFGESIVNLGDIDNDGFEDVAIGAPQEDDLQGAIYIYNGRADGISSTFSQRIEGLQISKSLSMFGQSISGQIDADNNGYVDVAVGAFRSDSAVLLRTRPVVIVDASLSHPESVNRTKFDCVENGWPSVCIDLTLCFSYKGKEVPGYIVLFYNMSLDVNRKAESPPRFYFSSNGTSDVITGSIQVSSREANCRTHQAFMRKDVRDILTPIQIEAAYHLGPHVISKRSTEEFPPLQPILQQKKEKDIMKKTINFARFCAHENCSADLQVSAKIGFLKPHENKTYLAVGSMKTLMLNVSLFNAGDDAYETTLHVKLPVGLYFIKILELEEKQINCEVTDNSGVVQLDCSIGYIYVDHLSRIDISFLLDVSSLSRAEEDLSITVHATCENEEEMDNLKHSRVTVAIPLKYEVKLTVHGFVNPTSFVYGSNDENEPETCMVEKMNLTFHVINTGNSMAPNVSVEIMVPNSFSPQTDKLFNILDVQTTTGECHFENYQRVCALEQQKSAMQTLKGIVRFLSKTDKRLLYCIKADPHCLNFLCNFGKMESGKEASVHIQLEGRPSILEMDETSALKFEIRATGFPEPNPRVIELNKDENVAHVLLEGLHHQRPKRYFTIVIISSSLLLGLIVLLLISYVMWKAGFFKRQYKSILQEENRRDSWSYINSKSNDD
Chain of Beta-adrenergic receptor kinase 1 (Homo sapiens) (P25098 whole entry, looked up): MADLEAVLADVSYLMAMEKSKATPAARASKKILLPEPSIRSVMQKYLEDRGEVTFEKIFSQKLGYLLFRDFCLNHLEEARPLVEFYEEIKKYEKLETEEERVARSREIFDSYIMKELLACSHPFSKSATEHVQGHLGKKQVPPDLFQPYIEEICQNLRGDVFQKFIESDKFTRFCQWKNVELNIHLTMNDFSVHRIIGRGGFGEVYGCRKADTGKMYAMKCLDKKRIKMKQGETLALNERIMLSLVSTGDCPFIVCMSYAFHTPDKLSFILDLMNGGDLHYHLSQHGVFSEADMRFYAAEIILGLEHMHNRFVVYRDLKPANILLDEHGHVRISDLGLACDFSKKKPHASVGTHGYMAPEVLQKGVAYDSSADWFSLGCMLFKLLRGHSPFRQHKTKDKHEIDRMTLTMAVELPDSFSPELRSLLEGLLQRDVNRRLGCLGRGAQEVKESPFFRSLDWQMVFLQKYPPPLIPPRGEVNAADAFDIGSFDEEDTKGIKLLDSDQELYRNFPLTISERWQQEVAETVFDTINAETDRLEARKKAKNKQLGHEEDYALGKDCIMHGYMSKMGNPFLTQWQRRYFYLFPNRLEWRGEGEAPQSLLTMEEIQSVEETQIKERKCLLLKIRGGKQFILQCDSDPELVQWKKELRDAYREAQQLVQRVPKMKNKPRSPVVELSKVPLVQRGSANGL

Compound: COc1ccc(C2C3=C(CCCC3=O)N(CC(=O)O)C3=C2C(=O)CCC3)cc1Cl
- GFP response vs DMSO [1]: 102% (inactive)
- GFP response vs DMSO [1, 17]: 99%
- GFP response vs DMSO [1, 18]: 98.5%
- GFP response relative to DMSO [2]: 93.8% (inactive)
- GFP response vs DMSO [3]: 100% (inactive)
- GFP response, % of DMSO [4]: 104% (inactive)
- GFP response, % of DMSO [5]: 111% (inactive)
- GFP response, % of DMSO [5, 17]: 111%
- GFP response, % of DMSO [5, 18]: 111%

Compound: Cc1nn2c(N3CCCC3)cc(C(C)C)nc2c1-c1ccccc1
- GFP response vs DMSO [1]: 100% (inactive)
- GFP response vs DMSO [1, 17]: 92.4%
- GFP response relative to DMSO [2]: 102% (inactive)
- GFP response relative to DMSO [2, 19]: 97.5%
- GFP response relative to DMSO [2, 20]: 103%
- GFP response vs DMSO [3]: 101% (inactive)
- GFP response, % of DMSO [4]: 97.8% (inactive)
- GFP response, % of DMSO [5]: 97.3% (inactive)
- GFP response, % of DMSO [5, 17]: 97.4%
- GFP response, % of DMSO [5, 18]: 95.6%

Compound: Oc1ccc(COCc2ccccc2)c2cccnc12
- GFP response vs DMSO [1]: 98% (inactive)
- GFP response vs DMSO [1, 18]: 93.8%
- GFP response relative to DMSO [2]: 149% (inactive)
- GFP response relative to DMSO [2, 19]: 138%
- GFP response relative to DMSO [2, 20]: 152%
- GFP response vs DMSO [3]: 114% (inactive)
- GFP response, % of DMSO [4]: 98.6% (inactive)
- GFP response, % of DMSO [5]: 95.8% (inactive)
- GFP response, % of DMSO [5, 17]: 101%
- GFP response, % of DMSO [5, 18]: 91.5%
- double positive events [6]: 65.9%
- vesicle binding response [6]: 129% (inactive)
- inhibition [7]: -0.43% (inactive)
- superoxide response (% of plate) [8]: 75.4% (inactive)
- aptamer binding inhibition [9]: 0% (inactive)
- response [10]: -7.8% (inactive)
- inhibition [11]: -1% (inactive)
- response [12]: 2.93% (inactive)
- binding (% of control) [13]: 101% (inactive)
- efflux inhibition (fraction of control) [14]: 0.12 (inactive)
- inhibition [15]: 1% (inactive)
- differentiation response [16]: 40.8% (inactive)

Compound: CCCc1[nH]nc2c1C(c1ccc(OC(=O)N3CCOCC3)c(OC)c1)C(C#N)=C(N)O2 (stereo not drawn)
- GFP response vs DMSO [1]: 100% (inactive)
- GFP response vs DMSO [1, 17]: 101%
- GFP response vs DMSO [1, 18]: 95.4%
- GFP response relative to DMSO [2]: 102% (inactive)
- GFP response vs DMSO [3]: 100% (inactive)
- GFP response, % of DMSO [4]: 97.8% (inactive)
- GFP response, % of DMSO [5]: 97.8% (inactive)
- GFP response, % of DMSO [5, 17]: 89.9%
- GFP response, % of DMSO [5, 18]: 97.7%

Compound: N#C/C(=C/c1ccc(N2CCOCC2)o1)c1ccc(Cl)cc1
- GFP response vs DMSO [1]: 96.8% (inactive)
- GFP response vs DMSO [1, 17]: 93.4%
- GFP response vs DMSO [1, 18]: 91.5%
- GFP response relative to DMSO [2]: 109% (inactive)
- GFP response vs DMSO [3]: 104% (inactive)
- GFP response, % of DMSO [4]: 95.8% (inactive)
- GFP response, % of DMSO [5]: 104% (inactive)
- GFP response, % of DMSO [5, 17]: 108%
- GFP response, % of DMSO [5, 18]: 96.8%

Compound: COc1cccc(/C(C)=N/NC(=O)c2ccc(N(C)C)cc2)c1
- GFP response vs DMSO [1]: 99.7% (inactive)
- GFP response vs DMSO [1, 17]: 96.5%
- GFP response vs DMSO [1, 18]: 99.7%
- GFP response relative to DMSO [2]: 93% (inactive)
- GFP response vs DMSO [3]: 99.5% (inactive)
- GFP response, % of DMSO [4]: 98.9% (inactive)
- GFP response, % of DMSO [5]: 102% (inactive)
- GFP response, % of DMSO [5, 17]: 102%
- GFP response, % of DMSO [5, 18]: 89.8%

Compound: COc1ccccc1-c1noc(-c2cccnc2)n1
- GFP response vs DMSO [1]: 95.3% (inactive)
- GFP response vs DMSO [1, 17]: 93%
- GFP response vs DMSO [1, 18]: 95.4%
- GFP response relative to DMSO [2]: 97.7% (inactive)
- GFP response vs DMSO [3]: 108% (inactive)
- GFP response, % of DMSO [4]: 96.6% (inactive)
- GFP response, % of DMSO [5]: 95.8% (inactive)
- GFP response, % of DMSO [5, 17]: 88.7%
- GFP response, % of DMSO [5, 18]: 82.6%

Compound: Cn1c(C(=O)O)cc2c(=O)n3ccccc3nc21
- GFP response vs DMSO [1]: 101% (inactive)
- GFP response vs DMSO [1, 17]: 99.3%
- GFP response vs DMSO [1, 18]: 99%
- GFP response relative to DMSO [2]: 97.7% (inactive)
- GFP response vs DMSO [3]: 104% (inactive)
- GFP response, % of DMSO [4]: 102% (inactive)
- GFP response, % of DMSO [5]: 104% (inactive)
- GFP response, % of DMSO [5, 17]: 104%
- GFP response, % of DMSO [5, 18]: 95.6%

Compound: Cc1ccc(NC(=O)c2ccc(Cl)c(N3C(=O)C=CC3=O)c2)cc1
- GFP response vs DMSO [1]: 86.1% (inactive)
- GFP response vs DMSO [1, 18]: 69.8%
- GFP response relative to DMSO [2]: 217% (active)
- GFP response relative to DMSO [2, 20]: 186%
- GFP response vs DMSO [3]: 129% (inactive)
- GFP response, % of DMSO [4]: 97.1% (inactive)
- GFP response, % of DMSO [5]: 84.9% (inactive)

Compound: CCN1/C(=C/C(C)=C/c2sc3ccccc3[n+]2CC)Sc2ccccc21
- GFP response vs DMSO [1]: 79.8% (inactive)
- GFP response vs DMSO [1, 17]: 61.3%
- GFP response vs DMSO [1, 18]: 72.1%
- GFP response relative to DMSO [2]: 243% (active)
- GFP response relative to DMSO [2, 20]: 211%
- GFP response vs DMSO [3]: 133% (inactive)
- GFP response, % of DMSO [4]: 101% (inactive)
- GFP response, % of DMSO [5]: 100% (inactive)
- GFP response, % of DMSO [5, 17]: 83.4%
- GFP response, % of DMSO [5, 18]: 97.7%

Compound: CCc1ccc(C2CC(c3ccco3)=NN2S(C)(=O)=O)cc1 (stereo not drawn)
- GFP response vs DMSO [1]: 108% (inactive)
- GFP response vs DMSO [1, 17]: 108%
- GFP response vs DMSO [1, 18]: 101%
- GFP response relative to DMSO [2]: 131% (inactive)
- GFP response vs DMSO [3]: 180% (active)
- GFP response, % of DMSO [4]: 108% (inactive)
- GFP response, % of DMSO [5]: 188% (active)

Compound: CCc1nnc(NC(=O)c2nc(S(=O)(=O)Cc3ccccc3)ncc2Cl)s1
- GFP response vs DMSO [1]: 94.9% (inactive)
- GFP response vs DMSO [1, 17]: 95.9%
- GFP response vs DMSO [1, 18]: 91.4%
- GFP response relative to DMSO [2]: 98.9% (inactive)
- GFP response vs DMSO [3]: 103% (inactive)
- GFP response, % of DMSO [4]: 97.3% (inactive)
- GFP response, % of DMSO [5]: 101% (inactive)
- GFP response, % of DMSO [5, 17]: 103%
- GFP response, % of DMSO [5, 18]: 97.1%

Compound: O=C(Nc1cc(F)c(Br)cc1F)c1ccc(Cl)cc1
- GFP response vs DMSO [1]: 99.3% (inactive)
- GFP response vs DMSO [1, 17]: 93.3%
- GFP response vs DMSO [1, 18]: 87.2%
- GFP response relative to DMSO [2]: 97.7% (inactive)
- GFP response vs DMSO [3]: 106% (inactive)
- GFP response, % of DMSO [4]: 98.8% (inactive)
- GFP response, % of DMSO [5]: 103% (inactive)
- GFP response, % of DMSO [5, 17]: 94%
- GFP response, % of DMSO [5, 18]: 94.9%
